In the library only some 7.3% were active in any assay of this set; here they are far more common.
ELG1 genotox – inducers of genotoxicity in HEK293T ELG1-luciferase cells; 1.3% of 330,000 active; HEK293T ELG1-luciferase reporter, luminescence, 16 h; AID 504466; Potency, µM (series often up to 46 µM), for inactives: top-dose activity change, positive = activation, hits mostly activators; also: % of control where 0% means no effect; nearly all actives have a fitted effect of over 60% in size
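Reporter readout depends on ELG1 protein level, which increases with genetic stress. After 16 hr compound exposure at 37 °C, luciferase activity was quantified using ONE-Glo.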
SMN2 splice enh – enhancers of SMN2 splice variant expression; HEK293 SMN2-luciferase splicing reporter, luminescence, 30-36 h; Potency, µM (series often up to 46.1 µM), for inactives: at the highest dose activity change, positive = activation, hits mostly activators; 2.8% of 210,000 active; AID 1458; also: % of control where 0% means no effect; nearly all actives have a fitted effect of over 55% in size
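HEK293 cells carry an SMN2 minigene-luciferase reporter in which exon 7 inclusion puts luciferase in frame. Cells were seeded at 2000 cells/well, attached for 10-12 hours, then exposed to compounds for 30-36 hours at 37C before ONE-Glo luminescence.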
p53 reactivation – re-activators of mutant p53; H1299 p53-A138V BP100-luciferase reporter, luminescence, 24 h; Potency, µM (series often up to 92.2 µM), inactives show at the top dose activity change, positive = activation, actives largely listed as activators; 0.063% of 320,000 active; AID 504706; also: % of control where 0% means no effect; nearly all actives have a fitted effect of over 45% in size
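H1299 (p53-null), stable ts p53-A138V + BP100-Luc; 1000 cells/well, Opti-MEM/10% FBS; cpd 4 pt, 1:5; 24 h, 37 deg C, 5% CO2; detection reagent 10 min RT; luminescence.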
Rab9 promoter act – Rab9 promoter activation. Huh7 Rab9 promoter-luciferase reporter, luminescence, 24 h. Potency, µM (series often up to 9.22 µM), for the others: at the top dose activation, negative = inhibition, actives largely listed as activators. 2.8% of 320,000 active. AID 485297; also: % of control where 0% means no effect; nearly all actives have a fitted effect of over 60% in size
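Luminescence read-out: Huh7 cells stably expressing Rab9-luciferase, treated 24 h with compound at 37 °C, then lysed with luciferase reagent for 10 min at ambient before reading.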
FLuc counter – firefly luciferase modulation, counter-screen for miR-21 project | purified FLuc, Km substrates, luminescence inhibition | Potency, µM (doses to about 57.5 µM), for inactives: top-dose activity change, negative = inhibition, actives largely listed as inhibitors | 6.9% of 360,000 active | AID 588342;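 also: plate controls were vehicle for no effect and reference inhibitor for full effect; nearly all actives have a fitted effect of over 55% in size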
Target sequence (P08659 whole entry, looked up): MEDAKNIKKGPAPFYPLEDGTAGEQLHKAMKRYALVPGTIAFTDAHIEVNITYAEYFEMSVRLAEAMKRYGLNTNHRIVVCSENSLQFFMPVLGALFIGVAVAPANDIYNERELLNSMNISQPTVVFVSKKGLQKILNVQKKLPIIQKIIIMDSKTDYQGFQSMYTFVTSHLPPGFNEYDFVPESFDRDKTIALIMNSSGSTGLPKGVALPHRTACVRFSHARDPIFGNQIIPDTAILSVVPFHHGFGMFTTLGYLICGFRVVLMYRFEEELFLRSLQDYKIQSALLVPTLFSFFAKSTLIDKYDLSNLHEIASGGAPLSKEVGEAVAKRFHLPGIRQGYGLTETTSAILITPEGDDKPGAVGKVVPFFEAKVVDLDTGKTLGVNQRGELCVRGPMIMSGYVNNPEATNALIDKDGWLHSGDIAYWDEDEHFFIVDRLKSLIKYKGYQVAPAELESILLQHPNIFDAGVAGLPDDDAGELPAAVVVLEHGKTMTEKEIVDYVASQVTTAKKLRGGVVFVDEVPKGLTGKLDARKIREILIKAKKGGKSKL
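Purified P. pyralis luciferase, 10 nM final, with Km-level 10 uM D-luciferin and 10 uM ATP in 50 mM Tris acetate pH 7.5, 10 mM Mg acetate, 0.01% Tween-20, 0.05% BSA; 6-point qHTS titration about 60 µM downward; luminescence read.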
NPC1 prom act – activators of NPC1 promoter. Huh7 NPC1 promoter luciferase reporter, 24 h. 2.4% of 320,000 active. Potency, µM (titrated, usually from 9.22 µM), inactives show top-dose activation, actives largely listed as activators. AID 485313; also: % of control where 0% means no effect; nearly all actives have a fitted effect of over 60% in size
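Stable NPC1-promoter luciferase Huh7 line; cpd (DMSO) 24 h, 37 °C, 5% CO2; Amplite luciferase reagent 10 min RT; luminescence readout. qHTS format.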
* hit, by the source's call; ? = inconclusive; . = no result shown; [ ] = dose if it differs, or a comment. Calls follow the shape of the dose curve; as a rule, active = well fitted curve in the direction sought with a large enough effect; inconclusive = small, poorly fitted or top-dose-only effect, or another doubt; inactive = no such curve, though single readings can be large; an effect the other way counts as inactive or inconclusive. Potency is read from the fitted curve at half-maximal effect.

SMILES	ELG1 genotox	SMN2 splice enh	p53 reactivation	Rab9 promoter act	FLuc counter	NPC1 prom act
CCOc1ccc(C(=O)Nc2ccc3c(c2)OCCO3)cc1	2.31µM*	.	.	0.398µM*	2.13µM*	0.501µM*
COc1ccc(OCc2cc(C(=O)N3CCCC(O)C3)no2)c2ccccc12 (centres undefined)	?	.	15.1%	?	12µM*	?
Cc1c(C(=O)NCC2CCCO2)oc2ccc(S(=O)(=O)N3CCCCC3)cc12 (centres undefined)	-2.8%	-13.2%	-9.3%	-5.2%	5.2%	-2.2%
CN(C)c1ccc(/C=N/O)cc1	5.1%	27.3%	5.4%	10.4%	-19.5%	4.1%
Cc1ccccc1CNC(=O)c1ccc(Cn2c(SCc3ccccc3)nc3cccnc32)cc1	.	.	.	.	2.69µM*	.
Cc1ccc(/C=C2/C(=O)c3ccc(C(=O)O)cc3C2=O)o1	3.4%	.	0.6%	-16.1%	2.69µM*	1.7%
CC1CC(C)CN(C(=O)c2cc3ccccc3o2)C1 (centres undefined)	23.1µM*	.	?	?	?	23.5%
O=C(Cc1ccccc1)Nc1ccc(NC(=O)c2ccco2)cc1	?	.	16.7%	24.3%	?	27.1%
Cc1ccc(C)c(NC(=S)NCc2cccn2C)c1	2.9%	?	-5.7%	-9.1%	0.7%	-4.3%
CN(C)c1ccc(/C=N\NC(=O)c2ccc(Cn3cc(Cl)cn3)cc2)cc1	-3.2%	-12.5%	17.1%	2.4%	12µM*	-0.3%
Cc1cccc(OCCCC(=O)Nc2ccc(N(C)C)cc2)c1	?	0.1%	?	?	8.49µM*	?
Cc1ccc(NCC(=O)N/N=C\C(Br)=C\c2ccccc2)cc1	5.3%	8.8%	9.4%	2.7%	6.8%	-2.1%
O=C(O)c1ccccc1C(=O)NCCc1ccc(Cl)cc1	1.2%	-19.7%	3.9%	-0.5%	-2.8%	3.1%
Cc1cc(C)n(CC(=O)N/N=C/c2ccc([N+](=O)[O-])s2)n1	-15.8%	-90.5%	7.9%	-0.9%	3.6%	0.1%
Cc1cc(=O)n2nc(-c3ccccc3)sc2n1	?	12.6µM*	6.3%	2µM*	?	?
COC(=O)c1ccc(N=Cc2c(C(F)(F)F)[nH][nH]c2=O)cc1	26.3%	19.0%	8.6%	-3.8%	3.8%	0.3%
O=C(Nc1nc2cc3c(cc2s1)OCCO3)c1cccc(N2C(=O)CCC2=O)c1	8.6%	.	1.1%	?	0.757µM*	?
CCOC(=O)CN1C(=O)S/C(=C\c2ccc(-c3ccc(C(=O)O)c(Cl)c3)o2)C1=O	-1.7%	.	.	9.0%	-9.0%	-3.8%
Cc1cc(NC(=O)c2cccc(F)c2)ncc1NC(=O)c1ccco1	3.66µM*	14.1µM*	?	2µM*	10.7µM*	1.26µM*
CC(=O)c1ccc(NC(=O)CCCN2C(=O)/C(=C/C(C)=C/c3ccccc3)SC2=S)cc1	0.3%	-20.4%	?	4.7%	-4.2%	-2.9%
CC(=O)Nc1cccc(NC(=O)C(=O)c2cn(CC(=O)N3CCCCC3)c3ccccc23)c1	8.0%	16.6%	6.2%	?	8.49µM*	21.8%
N[C@@H](Cc1c[nH]c2ccc([N+](=O)[O-])cc12)C(=O)O	.	8.4%[9.22 µM]	.	.	.	.
CC(=O)NCc1ccc(-c2nc3ccccc3s2)cc1	?	14.1µM*	-3.7%	0.631µM*	3.01µM*	2.24µM*
CCc1cccc2c(C(=O)COC(=O)c3ccccc3)c[nH]c12	?	26.3%	?	?	2.39µM*	?
Cn1cccc1/C=N/NC(=O)c1ccccn1	?	.	16.7%	3.55µM*	13.5µM*	?
SMILES	ELG1 genotox	SMN2 splice enh	p53 reactivation	Rab9 promoter act	FLuc counter	NPC1 prom act
Cc1nn(-c2ccccc2)c(Cl)c1/C=N/NC(=O)c1ccco1	?	22.4µM*	9.0%	2.51µM*	3.79µM*	3.16µM*
Cc1ccc2cc(NC(=O)Cc3ccccc3)ccc2n1	?	.	13.1%	2µM*	3.38µM*	1.41µM*
NC(=O)c1cc(S(=O)(=O)Nc2ccc(OC(F)(F)F)cc2)cs1	-5.4%	.	?	1.7%	2.0%	-4.1%
CCCC(=O)Nc1ccc(NC(=O)c2cccc(OC)c2)nc1	11.6%	?	25.1%	3.16µM*	12µM*	?
Cc1ccc(-c2cc(C(=O)NC3=NCCS3)c3ccccc3n2)cc1C	10.9%	14.1µM*	?	7.3%	0.849µM*	0.7%
CC(=O)c1ccc(NC(=O)CSC2=Nc3ccccc3N=C(c3ccc(F)cc3)C2)cc1	.	.	.	.	-1.7%	.
OCC(O)/C=N/Nc1nc2ccccc2s1 (centres undefined)	-5.6%	?	29.1%	13.3%	-8.5%	16.4%
Clc1ccc(-n2ncc3c(NCCCn4ccnc4)ncnc32)cc1	8.2µM*	21.8%	13.9%	?	10.7µM*	?
Cc1nc2ccc([N+](=O)[O-])cc2[nH]1	-1.5%	-0.4%	-2.2%	-2.0%	-2.3%	-2.0%
O=C(CSc1nc2c([nH]c3ccccc32)c(=O)n1-c1ccccc1)N1CCCc2ccccc21	.	.	.	.	-4.4%	.
COCCCNC(=O)c1[nH]c2cc(OC)ccc2c1Sc1ccc(C)cc1	.	.	.	.	-1.3%	.
CCCNC(=O)CSc1nnc(C)s1	7.4%	-16.0%	0.9%	11.1%	1.5%	-2.4%
CS(=O)(=O)N1N=C(c2ccccc2)CC1c1ccc2c(c1)OCO2 (centres undefined)	?	?	?	2.82µM*	21.3µM*	3.55µM*
O=C(/C=C/c1ccccc1)OCCCN=C1NS(=O)(=O)c2ccccc21	-6.3%	-13.6%	-3.0%	-8.1%	-5.5%	-4.1%
O=c1cc(-c2ccc(O)c(O)c2)oc2ccc3ccccc3c12	1.46µM*	.	.	16.5%	2.39µM*	?
CC(=O)Oc1ccc(/C=C/c2nc3ccccc3c(=O)o2)cc1	4.3%	.	-18.3%	?	0.426µM*	?
O=C(NCCc1cccs1)C1CC(c2ccccc2[N+](=O)[O-])=NO1 (centres undefined)	15.0%	24.0%	?	?	15.1µM*	?
Cc1oc2nc(SCC(=O)N3CCCCC3)nc(N)c2c1C	9.5%	14.2%	9.0%	4.1%	?	10.9%
O=C(Oc1ccccc1)c1ccc(NC(=O)c2ccco2)cc1	?	8.5%	23.8%	29.6%	2.69µM*	21.7%
